# Test results from PubChem BioAssay.
# The source made the active and inactive calls. Unless noted, how the calls were made is not given here.
# How the values were obtained:
# [1] = tested on: Wnt5a (protein binding on small-molecule microarray); assay: Wnt5a binders on small-molecule microarray, primary screen, biophysical, 635/667 nm fluorescence (AID 1142); details: 635 nm fluorescence, higher = more signal;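 further: fluorescence read at 667 nm with signal to noise per printed feature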
# [2] = cell viability in Huh7 cells, primary screen, cytotoxicity control for HCV replication inhibitor project, CellTiter-Glo luminescence, basal, 48 h (AID 1143); details: Huh7 HCV replicon, higher = more signal, called active from +8 up or from −8 down;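 further: Huh7 hepatoma cells carrying a hepatitis C replication reporter with no stimulus; test concentration not given here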
# [3] = P. aeruginosa biofilm formation inhibitors, primary screen, PAO1 strain, BacTiter-Glo luminescence, LB-PBS (AID 1144); details: 12 h, higher = more signal
# [4] = CREB reporter modulators without forskolin, primary screen, cell-based, PC12, CRE-LacZ reporter, unstimulated (AID 1145); details: no forskolin, luminescence, 4.5 h, higher = more signal, called active from +8 up or from −8 down
# [5] = CREB reporter modulators under forskolin, primary screen, cell-based, PC12, CRE-LacZ reporter, forskolin-stimulated (AID 1146); details: luminescence, 4.5 h, higher = more signal, called active from +8 up or from −8 down;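 further: PC12 cells with 6xCRE LacZ reporter stimulated by forskolin 10 µM; beta-galactosidase reporter signal reflecting CREB driven transcription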
# [6] = target: Streptavidin (Streptomyces avidinii) (UniProt P22629); assay: streptavidin binders on small-molecule microarray, primary screen, artefact control for SMM compound annotation, biophysical, 635/667 nm fluorescence (AID 1147); details: streptavidin binding, higher = more signal;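 further: signal reflects streptavidin binding to arrayed compounds as a control protein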
# Chain of Streptavidin (Streptomyces avidinii) (P22629 whole entry, looked up): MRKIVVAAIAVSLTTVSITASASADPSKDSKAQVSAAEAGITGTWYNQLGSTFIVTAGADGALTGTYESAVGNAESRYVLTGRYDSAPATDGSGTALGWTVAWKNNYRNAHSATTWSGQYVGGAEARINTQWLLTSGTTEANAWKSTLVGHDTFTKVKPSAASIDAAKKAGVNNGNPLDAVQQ
# [7] = small-molecule binders of probe aInhba, primary screen, biochemical, small-molecule microarray, 635/667 nm fluorescence (AID 1148); details: higher = more signal;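 further: score merges 667nm spot fluorescence with signal-to-noise for antibody binding to printed compounds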
# Torsin-1A (Homo sapiens) [8] = target: Torsin-1A (Homo sapiens) (UniProt O14656); assay: torsin A binders from cell lysate, primary screen, small-molecule microarray, wild-type, 635/667 nm (AID 1149); details: COS7 hTOR1A-WT lysate, 635 nm fluorescence, higher = more signal
# Chain of Torsin-1A (Homo sapiens) (O14656 whole entry, looked up): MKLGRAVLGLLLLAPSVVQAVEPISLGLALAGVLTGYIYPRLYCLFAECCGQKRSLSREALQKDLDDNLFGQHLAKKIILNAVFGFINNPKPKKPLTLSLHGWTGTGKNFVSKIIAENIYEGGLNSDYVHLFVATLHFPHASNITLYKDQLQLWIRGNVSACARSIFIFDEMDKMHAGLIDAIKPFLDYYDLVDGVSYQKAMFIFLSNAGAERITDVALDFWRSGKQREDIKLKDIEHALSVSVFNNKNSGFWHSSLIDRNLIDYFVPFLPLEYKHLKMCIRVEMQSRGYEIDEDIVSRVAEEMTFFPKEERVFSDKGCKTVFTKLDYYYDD
# Torsin-1A (Homo sapiens) [9] = target: Torsin-1A (Homo sapiens) (UniProt O14656); assay: small-molecule binders of mutant TOR1A in lysate, primary screen, cell lysate, small-molecule microarray, COS7 lysate, 635/667 nm fluorescence (AID 1150); details: COS7 hTOR1A mutant lysate, 635 nm fluorescence, higher = more signal;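 further: score pools 667 nm emission and signal to noise measuring lysate protein binding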
# [10] = tested on: Sonic hedgehog protein (Shh); assay: small-molecule binders of Shh protein, primary screen, biochemical, small-molecule microarray, 635/667 nm fluorescence (AID 1151); details: small-molecule microarray binding, 635 nm fluorescence; higher = more signal;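 further: Shh protein binding to compounds spotted on small-molecule microarray slides; score combines spot fluorescence intensity with signal-to-noise across triplicate slides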
Structure (SMILES),composite z-score [1],z-score [2],z-score [3],z-score [4],z-score [5],composite z-score [6],composite z-score [7],composite z-score (Torsin-1A (Homo sapiens) [8]),composite z-score (Torsin-1A (Homo sapiens) [9]),composite z-score [10]
COc1ccc(COC(=O)NN=C2C[C@@H](O)[C@@H](O)[C@@H]3[C@@H]4C(=O)N(C[C@@H]5CCCO5)C(=O)[C@@H]4CC[C@H]23)cc1,-0.109,0.338 (inactive),0.296 (inactive),0.159 (inactive),-0.166 (inactive),0.669,0.0275,-0.858,-0.48,-1.12
CCOC(=O)[C@H](Cc1ccccc1)NC(=O)CCC1CC(OC(=O)NCc2cccc3ccccc23)CC2(CCCC(COC(=O)NCC3CCCCC3)O2)O1 (stereo not given in full),0.297,-0.213 (inactive),-0.441 (inactive),-0.343 (inactive),0.895 (inactive),0.307,0.0155,0.156,0.224,0.955
C[C@H]1CC[C@H]2C(=O)OC(COc3ccc(C(C)(C)C)cc3)CN2[C@@H]1c1ccc(Br)cc1 (stereo not given in full),0.253,-0.259 (inactive),-1.12 (inactive),2.36 (inactive),-1.04 (inactive),0.468,-0.176,0.213,0.179,0.0438
C[C@@H]1CC[C@H]2C(=O)OC(Cc3ccccc3)CN2[C@H]1c1ccc(Br)cc1 (stereo not given in full),-0.0444,-0.395 (inactive),0.7 (inactive),1.2 (inactive),-0.517 (inactive),0.221,-0.0963,0.172,-0.0439,0.513
CC(=O)OC[C@H]1O[C@H](CC=NOC[C@@H](O)[C@H]2O[C@@H]3OC(C)(C)O[C@@H]3[C@H]2O)C=C[C@@H]1OC(C)=O,0.0795,0.165 (inactive),-0.0289 (inactive),-1.3 (inactive),-0.521 (inactive),0.168,-0.152,-0.197,0.071,-0.0919
O=C(NN=C1C[C@@H](O)[C@@H](O)[C@@H]2[C@@H]3C(=O)N(c4ccc(F)cc4F)C(=O)[C@@H]3CC[C@H]12)OCc1ccccc1,-0.0874,-0.845 (inactive),0.0604 (inactive),-0.299 (inactive),0.139 (inactive),0.727,-0.101,0.671,1.13,-0.836
O=C1C[C@@H](O)[C@@H](O)[C@@H]2[C@@H]3C(=O)N(Cc4ccccc4)C(=O)[C@@H]3CC[C@H]12,0.0217,-0.3 (inactive),-0.473 (inactive),-0.293 (inactive),-0.497 (inactive),0.636,-0.0719,0.176,0.37,0.718
CCc1cc2c(nc1CC)CCN(CCC(C)=NOC(C)CN1CCCCc3nc(C)c(C)cc31)C2 (stereo not given),0.393,-3.02 (inactive),0.227 (inactive),2.08 (inactive),0.633 (inactive),0.88,0.0713,2.23,1.08,1.58
CO[C@@H]1COC(=O)[C@H](COCc2ccccc2)NC(=O)CC=C[C@@H](C)[C@H](OC)COC(=O)[C@@H](C)NC(=O)CC=C[C@H]1C,-0.128,-0.0313 (inactive),0.104 (inactive),0.337 (inactive),-0.803 (inactive),-0.801,-0.179,1.53,0.544,1.92
CCN1C(C)=C(C(=O)OC)[C@@H](c2ccccc2)N2C(=O)[C@](O)(C(=O)OC)CC(C(C)=O)=C12,0.24,0.0021 (inactive),-0.63 (inactive),-0.324 (inactive),-0.482 (inactive),-0.466,-0.0986,0.837,0.153,0.742
COC(=O)CC=C1c2ccccc2[C@H](OC)[C@H]1C,0.0034,0.553 (inactive),0.624 (inactive),0.478 (inactive),0.345 (inactive),-0.0324,0.0275,0.399,-0.127,0.103
O=C1C=C[C@@H](O)[C@@H]2[C@@H]3C(=O)N(Cc4ccc5c(c4)OCO5)C(=O)[C@@H]3CC[C@@H]12,0.538,-0.655 (inactive),0.917 (inactive),-0.567 (inactive),-0.332 (inactive),0.283,-0.307,0.376,0.123,0.499
CCOC(=O)CCN1C(=O)[C@H]2[C@H]3[C@H](O)[C@H](O)CC(=NNC(=O)OCc4ccc(OC)cc4)[C@H]3CC[C@H]2C1=O,-0.169,-0.401 (inactive),0.136 (inactive),0.523 (inactive),-0.139 (inactive),-0.0807,-0.257,0.306,0.111,0.236
COC(=O)[C@H](C)NC(=O)CCC1CC(OC(=O)NCc2cccc3ccccc23)CC2(CCCC(COC(=O)NCCOc3ccccc3)O2)O1 (stereo not given in full),0.029,-2.56 (inactive),0.0153 (inactive),-0.709 (inactive),0.222 (inactive),0.688,-0.025,0.182,-0.13,0.334
C[C@]12CCC3c4ccc(OCC5CO5)cc4CCC3C1CC[C@@H]2O (stereo not given in full),0.201,-1.78 (inactive),-0.168 (inactive),2.75 (inactive),0.806 (inactive),0.699,0.0561,0.114,0.241,-0.0357
CON=C1c2cc(OC)ccc2O[C@H](c2cccc(OC)c2)[C@H]1O,-0.038,-3.45 (inactive),-0.243 (inactive),-0.0731 (inactive),-0.206 (inactive),0.431,-0.016,0.195,0.517,0.755
CO[C@@H]1COC(=O)CC=C[C@H](C)[C@H](OC)COC(=O)[C@@H]2CCCN2C(=O)CC=C[C@H]1C,0.0408,-0.754 (inactive),0.243 (inactive),0.609 (inactive),-0.628 (inactive),-0.0406,-0.0112,0.719,1.22,1.83
O=C1[C@H]2[C@H]3[C@H](O)[C@H](O)CC(=NOC[C@@H](O)COCc4ccco4)[C@@H]3CC[C@H]2C(=O)N1Cc1ccccc1,-0.0051,-1.65 (inactive),0.969 (inactive),-0.294 (inactive),0.183 (inactive),-0.153,-0.186,3.04,1.92,0.399
C[C@H]1C=CCC(=O)OC[C@H](C)C(=O)N2CCC[C@H]2C(=O)OC1,0.193,-0.401 (inactive),-0.324 (inactive),-0.324 (inactive),0.0267 (inactive),-0.176,-0.182,3.32,3.03,2.35
CCOC(=O)[C@H](Cc1ccccc1)NC(=O)CCC1CC(OC(=O)NCCc2ccc(F)cc2)CC2(CCCC(COC(=O)NCc3cccc(C(F)(F)F)c3)O2)O1 (stereo not given in full),0.011,-2.08 (inactive),0.885 (inactive),-0.162 (inactive),-0.605 (inactive),0.899,-0.101,0.386,0.376,1.48
CCN1C(=O)[C@H]2[C@H]3[C@H](O)[C@H](O)CC(=NOCC(C)C)[C@H]3CC[C@H]2C1=O,-0.0772,0.306 (inactive),0.138 (inactive),-0.202 (inactive),0.13 (inactive),0.342,-0.0774,-0.284,0.303,0.599
CO[C@@H]1[C@H](O)CO[C@H]1C=Cc1ccccc1,-0.174,-0.536 (inactive),0.165 (inactive),-0.164 (inactive),-0.43 (inactive),-0.223,-0.182,-0.518,0.0143,-0.0147
O=C1[C@H]2[C@H]3[C@H](O)[C@H](O)CC(=NOCc4ccccc4)[C@@H]3CC[C@H]2C(=O)N1c1cccc(Oc2ccccc2)c1,-0.0001,-0.558 (inactive),1.31 (inactive),-0.658 (inactive),0.0169 (inactive),0.0831,-0.024,0.186,0.0495,1.03
CC[C@@H](c1ccccc1)n1c(=O)n2n(c1=O)[C@H]1[C@H](O)[C@@H]3O[C@@H]3C(=NOCc3ccccc3)[C@H]1CC2,0.0576,-3.91 (inactive),0.479 (inactive),0.248 (inactive),0.706 (inactive),0.347,-0.0131,0.106,0.223,1.05
CCOC(=O)CCN1C(=O)[C@H]2[C@H]3[C@H](O)[C@H](O)CC(=NOCC=C(C)CCC=C(C)C)[C@H]3CC[C@H]2C1=O,0.0888,-0.148 (inactive),1.18 (inactive),0.153 (inactive),0.462 (inactive),0.344,0.12,0.703,0.355,-0.423
CC(CCN1CCc2nc(-c3ccccc3)c(-c3ccccc3)cc2C1)=NO[C@H](C)c1cn([C@H](CO)Cc2ccccc2)nn1,0.136,-2.39 (inactive),-0.413 (inactive),0.987 (inactive),1.11 (inactive),0.545,-0.0494,0.824,1.23,0.565
C#CCCCON=C1C[C@@H](O)[C@@H](O)[C@@H]2[C@@H]3C(=O)N(CC)C(=O)[C@@H]3CC[C@H]12,0.401,0.0934 (inactive),0.203 (inactive),0.252 (inactive),0.0606 (inactive),0.0761,-0.0986,0.259,0.937,0.275
CC(=O)OC[C@H]1O[C@H](CCON=C(C)CCN2CCCc3nc(C)c(C)cc32)C=C[C@@H]1OC(C)=O,0.166,0.271 (inactive),-0.181 (inactive),0.322 (inactive),0.469 (inactive),0.426,0.0973,0.946,1.17,1
O=C1[C@H]2[C@H]3[C@H](O)[C@H](O)CC(=NOC[C@@H](O)COCc4ccco4)[C@@H]3CC[C@H]2C(=O)N1Cc1ccc2c(c1)OCO2,0.0191,-0.0292 (inactive),0.878 (inactive),-0.0199 (inactive),0.506 (inactive),-0.436,-0.218,3.38,3,1.55
